Screening results (PubChem BioAssay)
CYP2C9 activ – CYP2C9 (human) activation. hit rate 1.4% among 96,000. activation factor at 5 µM. recombinant CYP2C9, luciferin-H conversion, luminescence; stronger effect = higher value; factor 1 = untreated enzyme, 0 = blocked;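 active means activation factor of 2 or more for CYP2C9 at a 5 µM dose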;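 further: 0 = sulfaphenazole-blocked wells and 1 = vehicle-only wells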
Target sequence (P11712 whole entry, looked up): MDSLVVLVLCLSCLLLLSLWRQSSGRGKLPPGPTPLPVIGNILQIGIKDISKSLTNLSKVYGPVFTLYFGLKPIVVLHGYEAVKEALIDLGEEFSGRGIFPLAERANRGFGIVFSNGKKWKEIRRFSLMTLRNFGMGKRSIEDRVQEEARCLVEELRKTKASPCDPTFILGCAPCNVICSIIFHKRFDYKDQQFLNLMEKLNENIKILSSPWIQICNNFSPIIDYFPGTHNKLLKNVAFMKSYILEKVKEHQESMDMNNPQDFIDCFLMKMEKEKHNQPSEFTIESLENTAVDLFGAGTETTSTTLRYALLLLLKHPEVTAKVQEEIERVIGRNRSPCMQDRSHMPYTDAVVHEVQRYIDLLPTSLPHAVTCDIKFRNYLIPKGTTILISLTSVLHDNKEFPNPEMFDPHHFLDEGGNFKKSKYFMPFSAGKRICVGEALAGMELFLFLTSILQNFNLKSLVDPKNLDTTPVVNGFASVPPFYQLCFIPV
CYP2C19 activ – activators of human cytochrome P450 2C19; activation factor at 5 µM; P33261; 96,000 tested, under 10 active; recombinant CYP2C19, luciferin-H EGE luminescence; stronger effect = higher value; 0 = fully inhibited enzyme, 1 = untreated enzyme;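 active means activation factor of at least 2 at 5 µM in the primary screen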;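 further: 0 = wells with 2.5 mM tranylcypromine and 1 = vehicle-only wells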
CYP2C9 inhib – human CYP2C9 inhibition; AID 777; inhibition, % at 5 µM; CYP2C9 Supersomes, luciferin-H conversion, luminescence; hit rate 20% among 96,000;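 active means blocking of liver enzyme CYP2C9 beyond about 50% at 5 µM, limit read from the data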
CYP2C19 inh – inhibitors of human CYP2C19. inhibition, % at 5 µM. hit rate 21% among 96,000. AID 778. P33261. CYP2C19 Supersomes, luciferin-H EGE luminescence, 30 min;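 active means CYP2C19 inhibition above a set limit at 5 µM in the primary screen, cut at about 50% in these data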;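 further: plate controls were negative control wells for no effect and 2.5 mM tranylcypromine positive control for full effect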
Measles CPE – protection of cells from measles virus; Measles virus-infected cells, CPE protection, absorbance; protection (pct of control), % at 4 µM; hit rate 1.5% among 140,000; in the data active means protection mostly above about 24%, no sharp cut-off; inactive means mostly below about 26%
* hit, by the source's call; / = no result shown. Compounds with a hit are over-represented: about 22% of the library has one in this group of screens.

SMILES	CYP2C9 activ	CYP2C19 activ	CYP2C9 inhib	CYP2C19 inh	Measles CPE
Cn1nnnc1SCC(=O)N1c2ccccc2Sc2ccc(Cl)cc21	0.6	0.3	36	75*	3
CCC(C)(C(=O)NC1CCCCC1)N(C(=O)c1cnccn1)c1c(C)n(C)n(-c2ccccc2)c1=O (configuration not stated)	1	1	0	-2	14
O=C(CSc1ncn[nH]1)Nc1ccc2c(c1)OCCO2	0.8	0.7	24	27	23
COc1ccc(N(CC(=O)NCCSC(C)(C)C)S(C)(=O)=O)c(OC)c1	1	1	-2	4	3
COc1ccccc1-n1nnnc1SCC(=O)Nc1ccccn1	1.2	0.7	-24	31	12
c1ccc2c(c1)nnn1c3ccccc3nc21	0.4	0.3	62*	73*	11
CC1CCN(c2nc(Cl)nc(Nc3ccc([N+](=O)[O-])cc3)n2)CC1	/	/	/	/	8
O=C(NCc1ccco1)c1ccc(Cl)c(S(=O)(=O)N2CCOCC2)c1	0.7	0.7	30	32	26
O=C(NCC(c1cccnc1)N1CCN(c2ccccc2F)CC1)OCc1ccccc1 (configuration not stated)	0.1	0.1	94*	91*	8
O=C(Cn1cccc1C(=O)c1ccccc1)NCc1ccccn1	0.9	1	10	3	9
CC(=O)c1sc(Nc2nc(C)cc(C)n2)nc1C	0.3	0.9	73*	15	13
O=C(c1nn2c(C(F)(F)F)cc(-c3cccs3)nc2c1Br)N1CCCc2ccccc21	/	/	/	/	1
CN(C(=O)c1cccc(Nc2ccc(-c3ccc4c(c3)OCCO4)nn2)c1)C1CCCCC1	/	/	/	/	32
COc1ccc(NC(=O)/C(Cl)=C(/Cl)S(=O)Cc2ccccc2)cn1 (configuration not stated)	0.1	0.5	92*	51*	0
CC1(C)CC(=O)C=C(N=CC2=C(O)CC(C)(C)CC2=O)C1	1.3	1.2	-27	-15	52*
CCOc1ccc(C2N(c3ccc(F)cc3)C(=O)C3CCCN32)cc1OC (configuration not stated)	0.6	0.3	40	66*	9
O=C(c1cccs1)N1CCN(Cc2ccncc2)CC1	0.3	0.1	74*	88*	9
COCCNC(=O)/C(C#N)=C/c1ccc(-c2ccc(S(=O)(=O)N3CCOCC3)cc2)o1	/	/	/	/	11
CCOc1ccc2nc(NC(=O)C3CCCN(S(=O)(=O)c4cccs4)C3)sc2c1 (configuration not stated)	0.4	0.5	60*	50*	19
CC1CCCN(C(=O)COC(=O)c2ccc[nH]c2=O)C1 (configuration not stated)	1	0.9	0	8	14
CCCN(CCC)C(=O)c1cc(-c2ccc3c(c2)OCO3)nc2ccccc12	0	0	100*	97*	15
CCOC(=O)C(NC(C)=O)(OCc1ccc(F)cc1)C(F)(F)F (configuration not stated)	0.9	0.4	9	55*	10
CN1C(=O)c2cccc(NC(=O)C3CCCCC3)c2C1=O	0.6	0.3	43	74*	18
Cc1c(NC(=O)C(C)OC(=O)CC2Sc3ccccc3NC2=O)c(=O)n(-c2ccccc2)n1C (configuration not stated)	0.5	1	48	1	6
COc1ccc(-n2c(C)cc(/C=N/Nc3nnc(C)n3N)c2C)cc1	/	/	/	/	38
SMILES	CYP2C9 activ	CYP2C19 activ	CYP2C9 inhib	CYP2C19 inh	Measles CPE
COc1ccc(C)cc1S(=O)(=O)N1CCN(c2cccc(C(F)(F)F)c2)CC1	0.8	0	24	98*	7
CCc1cccc(CC)c1NC(=O)c1cccc(N)c1	1	1	4	-1	7
C=CCN(CC=C)C(=O)c1ccccc1NC(=O)c1ccccc1C	0.9	0.5	8	51*	5
CCOC(=O)CSc1nc(N2CCOCC2)c2c(c1C#N)CC(C)(C)N(C)C2	0.3	0.8	73*	22	6
CCc1ccccc1NC(=O)CSc1nnc(-c2ccco2)n1N	1.1	0.4	-10	56*	7
CCCNC(=O)C1CC(=O)N(c2ccc(OCC(=O)Nc3cc(C)cc(C)c3)cc2)C1 (configuration not stated)	0.8	1.1	19	-14	/
O=C(Cc1ccc(-n2cccc2)cc1)NCc1cccs1	0.7	1	31	5	2
CCCC(=O)Nc1cccc(-c2nc3ccccc3o2)c1	0.7	0.9	26	9	19
